Laboratory results published in PubChem BioAssay (NCATS).
“And” between values parts separate entries of the source, which are not always exact repeats. Equal entries are not always repeated. Inconclusive results are not listed. The source made the active and inactive calls. Calls come from the whole dose curve; as a rule, active = well fitted curve in the direction sought with a large enough effect; inconclusive = small, poorly fitted or top-dose-only effect, or another doubt; inactive = no such curve, though single readings can be large; an effect the other way counts as inactive or inconclusive.

Experiments:
[1] = target: Cellular tumor antigen p53 (Homo sapiens) (UniProt P04637); assay: Primary qHTS for small molecule compounds that upregulate eGFP-tagged delta133p53alpha (in N-terminal) cells. (AID 2060322); settings: NCI-H358 eGFP-delta133p53alpha fluorescence, 24 h; activation: active compounds read high; note: nearly all actives have a fitted effect of over 75% in size; note: potency is the fitted concentration of half-maximal effect;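 for activation: series mostly up to about 56 µM; 0% = DMSO vehicle and 100% = reference activator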
How it was run: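 NCI-H358 cells pre-induced 24 h with 10 ng/ml doxycycline to express N-terminal eGFP-delta133p53alpha, then dosed 24 h at 37C without doxycycline; fixed, Hoechst-stained, GFP intensity by laser scanning cytometry, normalized to DMSO (0%) and 57.5 uM 5-azacytidine (100%).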

[2] = target: Aldehyde dehydrogenase, mitochondrial (Homo sapiens) (UniProt P05091); assay: qHTS for Inhibitors of the Aldehyde Dehydrogenase Family (ALDH2) Primary screen (AID 2061308);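 note: plate controls were vehicle for no effect and reference inhibitor for full effect; nearly all actives have a fitted effect of over 55% in size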
[3] = target: Retinaldehyde dehydrogenase 3 (Homo sapiens) (UniProt P47895); assay: qHTS for Inhibitors of the Aldehyde Dehydrogenase Family (ALDH1A3) Primary screen (AID 2061315);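 note: plate controls were DMSO vehicle for no effect and reference inhibitor for full effect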
[4] = BET inhibitor-based combinations targeting novel dependencies in MECOM-rearranged (r) AML: SET-2 cell line (AID 2202231); settings: SET-2 AML cells viability, CellTiter-Glo luminescence, 48 h; viability: active compounds read low, concentration not given here; note: nearly all actives have a fitted effect of over 35% in size; note: potency is the fitted concentration of half-maximal effect;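 for viability: plate controls were DMSO treated cells for no effect and wells without cells for full effect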
How it was run: (§1)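 Each compound was tested at eleven concentrations on cells seeded at 500/well. After two days' incubation, ATP-based luminescence reported viability; responses relative to DMSO and blank wells yielded AUC and cell-line-centred Z-AUC.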

[5] = BET inhibitor-based combinations targeting novel dependencies in MECOM-rearranged (r) AML: OCI-AML3 cell line (AID 2202232); settings: Potency: OCI-AML3 viability; note: nearly all actives have a fitted effect of over 35% in size; note: potency is the fitted concentration of half-maximal effect;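 for viability (% of control): series mostly up to about 46 µM; plate controls were DMSO vehicle wells for no effect and wells without cells for full effect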
How it was run: as §1

[6] = BET inhibitor-based combinations targeting novel dependencies in MECOM-rearranged (r) AML: MV-4-11 cell line (AID 2202233); note: nearly all actives have a fitted effect of over 45% in size; note: potency is the fitted concentration of half-maximal effect;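 for viability, % of control: plate controls were DMSO for no effect and blank wells for full effect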
How it was run: (§2)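 First, 500 cells per well were seeded; next, drugs were pinned as 11-point doses; then plates sat 48 hr in the incubator; finally CellTiter-Glo was added and luminescence read, with AUC and Z-AUC computed.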

[7] = BET inhibitor-based combinations targeting novel dependencies in MECOM-rearranged (r) AML: HNT-34 cell line (AID 2202234); note: nearly all actives have a fitted effect of over 35% in size; note: potency is the fitted concentration of half-maximal effect;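 for viability (% of control): plate controls were vehicle wells for no effect and cell-free wells for full effect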
How it was run: as §2

[8] = BET inhibitor-based combinations targeting novel dependencies in MECOM-rearranged (r) AML: UCSD-AML1 cell line (AID 2202235); note: nearly all actives have a fitted effect of over 40% in size; note: potency is the fitted concentration of half-maximal effect;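 for viability (% of control): series mostly up to about 46 µM; plate controls were DMSO vehicle wells for no effect and blank wells for full effect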
How it was run: as §2

[9] = BET inhibitor-based combinations targeting novel dependencies in MECOM-rearranged (r) AML: AML-191 cell line (AID 2202236; note: nearly all actives have a fitted effect of over 35% in size; note: potency is the fitted concentration of half-maximal effect;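 for viability (% of control): plate controls were vehicle wells for no effect and wells without cells for full effect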)
How it was run: as §1

[10] = BET inhibitor-based combinations targeting novel dependencies in MECOM-rearranged (r) AML: AML-194 cell line (AID 2202237; note: nearly all actives have a fitted effect of over 40% in size; note: potency is the fitted concentration of half-maximal effect;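 for viability (% of control): plate controls were vehicle wells for no effect and wells without cells for full effect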)
How it was run: as §1

Cellular tumor antigen p53 (Homo sapiens), sequence (P04637 whole entry, looked up): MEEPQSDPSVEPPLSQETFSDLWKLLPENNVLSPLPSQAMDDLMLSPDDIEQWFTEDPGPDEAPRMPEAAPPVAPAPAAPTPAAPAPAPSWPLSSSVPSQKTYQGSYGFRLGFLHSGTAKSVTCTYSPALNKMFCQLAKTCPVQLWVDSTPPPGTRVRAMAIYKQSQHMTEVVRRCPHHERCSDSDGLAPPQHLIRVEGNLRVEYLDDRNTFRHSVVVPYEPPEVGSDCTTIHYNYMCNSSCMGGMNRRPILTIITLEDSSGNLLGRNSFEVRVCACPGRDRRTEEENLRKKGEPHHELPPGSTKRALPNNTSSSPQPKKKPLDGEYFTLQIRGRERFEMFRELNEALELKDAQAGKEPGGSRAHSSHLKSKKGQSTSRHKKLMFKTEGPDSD

CCN(c1cc(C#CCN2CCOCC2)cc(C(=O)NCc2c(C)cc(C)[nH]c2=O)c1C)C1CCC(N(C)CCOC)CC1 (stereo not given)
inactive: activation [1] -11.7% | Potency [2] | Potency [3] | viability [4] 113% | Potency [5] | Potency [6] | Potency [7] | Potency [8] | Potency [9] | Potency [10]

CC(=O)Nc1nc(C)c(-c2ccc(Cl)c(S(=O)(=O)NCCO)c2)s1
inactive: activation [1] 12.7% and -14.3% | Potency [2] | Potency [3]
active: Potency [4] 14.8 µM | Potency [5] 8.33 µM | Potency [6] 3.72 µM | Potency [7] 5.25 µM | Potency [8] 3.72 µM | Potency [9] 5.25 µM | Potency [10] 4.17 µM

CC(C)CC(=O)Nc1n[nH]c2c1CN(C(=O)C1CCN(C)CC1)C2(C)C
active: Potency [1] 6.11 µM and 4.78 µM | Potency [4] 10.5 µM | Potency [5] 1.32 µM | Potency [6] 0.372 µM | Potency [7] 2.35 µM | Potency [8] 2.35 µM | Potency [9] 5.9 µM | Potency [10] 5.9 µM
inactive: Potency [2] | Potency [3]

C=CC(=O)Nc1cccc(Oc2nc(Nc3ccc(N4CCN(C)CC4)cc3)ncc2Cl)c1
active: Potency [1] 9.68 µM and 13.5 µM | Potency [4] 14.8 µM | Potency [5] 7.42 µM | Potency [6] 1.86 µM | Potency [7] 2.35 µM | Potency [8] 4.17 µM | Potency [9] 5.9 µM | Potency [10] 5.25 µM
inactive: Potency [2] | Potency [3]

C1Cc2[nH]nc(-c3nn[nH]n3)c2C1
inactive: activation [1] 0.623% and -10.5% | Potency [2] | Potency [3] | viability [4] 120% | Potency [5] | Potency [6] | Potency [7] | Potency [8] | Potency [9] | Potency [10]

Cc1sc2c(c1C)C(c1ccc(Cl)cc1)=N[C@@H](CC(=O)Nc1ccc(OCCOCCOCCOCCNc3cccc4c3C(=O)N(C3CCC(=O)NC3=O)C4=O)cc1)c1nnc(C)n1-2 (stereo not given in full)
active: Potency [4] 1.05 µM | Potency [5] 0.0332 µM | Potency [6] 0.0417 µM | Potency [7] 0.0148 µM | Potency [8] 0.0209 µM | Potency [9] 0.0833 µM | Potency [10] 0.0525 µM
inactive: activation [1] 59% | Potency [2] | Potency [3]

CN[C@@H](C)[C@H]1[C@H](O)C[C@@]2(C)[C@@H]3CC[C@H]4C(C)(C)[C@@H](NC)CC[C@@]45C[C@@]35CC[C@]12C
inactive: activation [1] -17.2% and -1.67% | activity change, negative = inhibition [2] 0.631% [at 11.2 µM] | activity change, negative = inhibition [3] 0.124% [at 11.2 µM] | viability [4] 106% | viability (% of control) [5] 106% [at 8.46 µM] | viability, % of control [6] 115% [at 8.46 µM] | viability (% of control) [7] 103% [at 8.46 µM] | viability (% of control) [8] 111% [at 8.46 µM] | viability (% of control) [9] 95.8% [at 8.46 µM] | viability (% of control) [10] 117% [at 8.46 µM]

COc1cc2nc(-c3cc(F)ccc3O)nc(N[C@@H]3CNC[C@H]3C(C)(C)O)c2cc1OC
inactive: Potency [2] | Potency [3]
active: Potency [1] 21.3 µM | Potency [4] 6.61 µM | Potency [5] 7.42 µM | Potency [6] 0.0066 µM | Potency [7] 4.68 µM | Potency [8] 4.17 µM | Potency [9] 5.25 µM | Potency [10] 6.61 µM

Cc1c(C(=O)Nc2ccc(N3C[C@@H](C)O[C@@H](C)C3)nc2)cccc1-c1ccc(OC(F)(F)F)cc1
active: Potency [6] 5.25 µM
inactive: activation [1] 18.3% and -6.33% | Potency [2] | Potency [3] | viability [4] 98.5% | Potency [5] | Potency [7] | Potency [8] | Potency [9] | Potency [10]

Cc1cnc(Nc2ccc(OCCN3CCCC3)cc2)nc1Nc1cccc(S(=O)(=O)NC(C)(C)C)c1
inactive: activation [1] 27.2% and -7.14% and 27.9% | Potency [2] | Potency [3]
active: Potency [4] 4.68 µM | Potency [5] 2.63 µM | Potency [6] 0.742 µM | Potency [7] 1.66 µM | Potency [8] 2.35 µM | Potency [9] 3.32 µM | Potency [10] 5.25 µM

c1ccc(-c2ccc(CNc3nc(-c4ccccn4)nnc3-c3ccccc3)cc2)cc1
active: Potency [4] 2.35 µM | Potency [5] 1.32 µM | Potency [6] 1.18 µM | Potency [7] 1.32 µM | Potency [8] 1.05 µM | Potency [9] 0.934 µM | Potency [10] 1.05 µM
inactive: activation [1] -11.7% | Potency [2] | Potency [3]

OCc1ccccc1O[C@@H]1O[C@H](CO)[C@@H](O)[C@H](O)[C@H]1O
inactive: activation [1] 2.68% | Potency [2] | Potency [3] | viability [4] 115% | Potency [5] | Potency [6] | Potency [7] | Potency [8] | Potency [9] | Potency [10]

Nc1ccc(-c2ccc3ncc4ccc(=O)n(-c5cccc(C(F)(F)F)c5)c4c3c2)cn1
active: Potency [4] 0.105 µM | Potency [5] 0.166 µM | Potency [6] 0.0833 µM | Potency [7] 0.059 µM | Potency [8] 0.0263 µM | Potency [9] 0.0525 µM | Potency [10] 0.0417 µM
inactive: activation [1] 6.6% | Potency [2] | Potency [3]

Cn1c2cc(S(C)=O)sc2c2cnn(Cc3cccc(N)c3)c(=O)c21 (stereo not given)
inactive: activation [1] 15.5% | Potency [2] | Potency [3] | viability [4] 104% | Potency [5] | Potency [6] | Potency [7] | Potency [8] | Potency [9] | Potency [10]
